The text below walks through data of PubChem BioAssay (EPA / NIEHS).

The structures appear in SMILES notation. Active and inactive are the calls of the source. Rule for the calls: active = hit-call score of the fitted dose curve at least 0.9, where 1 is the maximum; inactive = score below 0.9.

Read-out in the test: matrix metalloproteinase-10 (MMP10), MMP10 (gene 4319)
The test can be described thus: LTEA_HepaRG_MMP10: Life Technologies and Expression Analysis (LTEA) Assay for matrix metalloproteinase-10 (MMP10) using HepaRG (AID 2283517). The following applies: mRNA level, 48 h; actives raise or lower the signal. How it is done: LTEA_HepaRG is a cell based, multiplexed-readout assay that uses HepaRG, a human liver cell line, with measurements taken at 48 hours after chemical dosing on a 96-well plate.LTEA_HepaRG_MMP10 is one of 102 assay component(s) measured in the LTEA HepaRG cell culture assay. It is a marker of Fibrosis.Data from the assay component LTEA_HepaRG_MMP10 was analyzed into 1 endpoint. This assay endpoint, LTEA_HepaRG_MMP10, was analyzed with bidirectional fitting relative to DMSO as the negative control and baseline of activity. Using a type of inducible reporter, measures of mRNA induction for gain or loss-of-signal activity can be used to understand regulation of transcription factor activity. To generalize the intended target to other relatable targets, this assay endpoint is annotated to the protease intended target family, where the subfamily is matrix metalloproteinase.
A total of 1060 chemcials from the ToxCast library were tested in eight-point concentration-response experiments. Cell culture and cytotoxicity assays were conducted at Thermo Fisher Scientific's Custom Services facility (Madison, WI). A single lot of human HepaRG cells (Thermo Fisher Scientific, Frederick, MD) was used for the cell culture experiments. 96-well format collagen type I coated plates of human HepaRG cells were prepared using established methods. Briefly, cryopreserved HepaRG cells were thawed, plated at a density of approximately 100,000 cells/well in HepaRG Thaw, Plate, and General Purpose media (HPRG770, Thermo Fisher Scientific), and incubated for 48 hours. 0.5% DMSO was selected as vehicle control to balance the requisite need of DMSO in HepaRG cultures to maintain differentiation (for example, baseline metabolism, proportions of hepatocytes vs. cholangiocytes), while enabling further hepatic receptor pathway activation (for example, PXR and CAR) in response to chemical exposure. 48 hours after plating, the culture medium was replaced with HepaRG Serum-Free Incudtion Media. Cells were exposed to each test chemical in duplicate and maintained in CO2 incubators for another 48 hours. Chemical plates were thawed to room temperature and 200x concentrations of treatment groups were prepared. 8-point conentration-reponse curves were made with the highest exposure at 100 uM, followed by half-log dilutions, all in 0.5% DMSO. Each test plate contained variouse controls, induction positive controls (1mM phenobarbital), cytotoxicity positive controls ([…] aflatoxin B1), vehicle controls (0.5% DMSO), and total lysis controls (0.5% DMSO). Cell morphology images were taken using an Essen IncuCyte FLR automated microscope, with six 96-well plates imaged in about 24 minutes. Images were captured and exported and JPEG files. Spent culture media was transfered to black-well plates for the LDH assay, and remaining media was sorted at -80 C for later use. Cells were treated with RLT buffer and frozen until shipped for gene expression analysis. Total RNA was isolated from the cell suspension in 75 uL of Buffer RLT (Qiagen, Germantown, MD 20874) by Quintiles/Expression Analysis (Durham, NC) using a custom isolation procedure. Total RNA from each plate well was transferred to a preamplification plate. Fluidigm's 96.96 Dynamic ArrayTM (Fluidigm, Amsterdam, the Netherlands) technology was used for gene expression analyses by quantitative reverse transcription polymerase chain reaction (qRT-PCR, performed by Quintiles/Expression Analysis, Durham, NC)89. Standard TaqManTM Assays (Applied Biosystems/ThermoFisher Scientific, Foster City, CA) were used to assess the expression of 93 genes selected based on their selectivity and sensitivity to important hepatic receptors known to be modulated by environmental chemicals; importance in human hepatocyte functionality; and hepatotoxicity. […]
The term AC50 denotes the concentration at which the activity in the assay is half-maximal. As to `Oc1c(Cl)c(Cl)c(Cl)c(Cl)c1Cl`, the AC50 was 25.5 µM (active).
In the case of `Clc1ccc(C(Cl)(Cl)Cl)cc1`, the compound was called inactive.
As to `N#Cc1ccc(N(CC(N)=O)CC(F)(F)F)cc1C(F)(F)F`, the compound was classed as inactive.
With `O=C(O)C(F)(F)C(F)(F)C(F)(F)C(F)(F)C(F)(F)C(F)(F)C(F)(F)C(F)(F)F`, the AC50 is 76.9 µM (active).
For `Nc1ccc(-c2ccc(N)cc2)cc1`, the compound was classed as inactive.
For the compound `CO/C=C(/C(=O)OC)c1ccccc1COc1cccc(C(F)(F)F)n1`, the AC50 is 12.6 µM (active).
For `CCCN(CCC)N=O`, the compound was classed as inactive.
As to `O=C(N[C@H]1CN2CCC1CC2)c1cc2ccoc2cn1`, the compound was called inactive.
Still for that read-out and setting: the value for `Cc1ccc(O)c(C)c1` was “inactive”; that for `Clc1ccc(C(c2ccccc2Cl)C(Cl)(Cl)Cl)cc1` (stereo not given) was “inactive”.
Regarding `CC(c1ccc(O)cc1)(c1ccc(O)cc1)c1ccc(O)cc1`, the AC50 was 50 µM (active).
In the case of `CCCCCCCCCc1ccc(O)cc1`, the result was inactive.
Regarding `COS(=O)(=O)OC`, the result was inactive.
Still for that read-out and setting: the value for `C[C@]12CCC(=O)C=C1CC[C@@H]1[C@@H]2CC[C@]2(C)C(=O)CC[C@@H]12` was “inactive”.
`CC(C)C(=O)OCC(C)(C)C(OC(=O)C(C)C)C(C)C` (stereo not given): the compound was classed as inactive.
For `Nn1cnnc1`, the compound was called inactive.
Take `CC1=C2C[C@H]3[C@@H](CC=C4C[C@@H](O)CC[C@@]43C)[C@@H]2CC[C@]12O[C@@H]1C[C@H](C)CN[C@H]1[C@H]2C`: the outcome was inactive.
Same read-out and setting: the value for `c1cc2ccc3cccc4ccc(c1)c2c34` was “inactive”.
Regarding `CCOCCOC(C)=O`, the call was inactive.
`CCOC(=O)C(O)(c1ccc(Cl)cc1)c1ccc(Cl)cc1`: the compound was classed as inactive.
Turning to `C=CC(N)=O`, the call was inactive.
Same read-out and setting: the value for `Cc1cccc([N+](=O)[O-])c1` was “inactive”.
For the compound `Oc1ccc(C(c2ccc(O)cc2)(C(F)(F)F)C(F)(F)F)cc1`, the AC50 is 82.7 µM (active).
With `O=C(O)C(F)(F)C(F)(F)C(F)(F)C(F)(F)C(F)(F)C(F)(F)C(F)(F)C(F)(F)C(F)(F)F`, the AC50 is 37.1 µM (active).
`CCNc1nc(NC(C)C)nc(SC)n1`: the outcome was inactive.
The same measure, in the same setting: the value for `CCCCCCCCOC(=O)c1ccccc1C(=O)OCCCCCCCC` was “inactive”; that for `O=C(NC(=O)c1c(F)cccc1F)Nc1cc(Cl)c(OC(F)(F)C(F)F)c(Cl)c1` was “inactive”.
Regarding `O=C(O)C(F)(F)C(F)(F)C(F)(F)C(F)(F)C(F)(F)F`, the result was inactive.
Still for that read-out and setting: the value for `C1CC2OC2CC1C1CO1` (stereo not given) was “inactive”.
Still for that read-out and setting: the value for `O=NN(c1ccccc1)c1ccccc1` was “inactive”; that for `CCCCCCOC(=O)c1ccccc1C(=O)OCCCCCC` was “inactive”; that for `O=S(=O)(O)C(F)(F)C(F)(F)C(F)(F)C(F)(F)F` was “inactive”.
Take `Cc1cc(O)ccc1Cl`: the result was inactive.
With `COc1ccc(O)c(C(C)(C)C)c1`, the compound was classed as inactive.
Consider `Cc1ccccc1O`, for which the call was inactive.
`CCC(C)c1cc([N+](=O)[O-])cc([N+](=O)[O-])c1O` (stereo not given): the AC50 is 3.93 µM (active).
Turning to `O=S(=O)(O)C(F)(F)C(F)(F)C(F)(F)C(F)(F)C(F)(F)C(F)(F)F`, the compound was called inactive.
Consider `Clc1ccc(Cl)cc1`, for which the compound was classed as inactive.
With `O=C(NC(=O)c1cc(F)c(F)cc1Cl)Nc1cc(F)ccc1N1CCC(C(=O)O)CC1`, the compound was classed as inactive.
`CC(C)(c1ccccc1)c1ccc(O)cc1`: the compound was classed as inactive.
